According to PubChem BioAssay (Tox21):
Records with an inconclusive call do not appear. Active and inactive are the calls of the source. Unless noted, calls come from the whole dose curve; as a rule, active = well fitted curve in the direction sought with a large enough effect in the repeat runs; inconclusive = weak or mixed curves; inactive = no such curve, though single readings can be large; an effect the other way counts as inactive or inconclusive.

Key:
[1] = molecular target: Thyrotropin receptor (Homo sapiens) (UniProt P16473); experiment: qHTS assay to identify small molecule antagonists of the thyroid stimulating hormone receptor (TSHR) signaling pathway (AID 1259385; calls by dose curve; note: nearly all actives have a fitted effect of over 20% in size); details: TSHR-HEK293 cAMP HTRF, TSH-stimulated antagonist mode; series mostly up to 92.4 µM
How it was run: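 TSHR-HEK293 cells were plated and held 18 h at 37C/5% CO2, then given compound plus Ro20-1724 and stimulated with TSH at 1.5 ng/mL final. After 30 min at room temperature, cAMP was detected with cAMP-d2/anti-cAMP-cryptate (1 h) by fluorescence.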

[2] = qHTS assay to identify small molecule agonists of the estrogen receptor alpha (ER-alpha) signaling pathway in the presence of an antagonist - cell viability counter screen (AID 1259386); details: VM7Luc4E2 viability, CellTiter-Fluor fluorescence, 22 h; series mostly up to 92.4 µM;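 note: cells exposed to compounds for 22 h at 37 °C before the viability read; nearly all actives have a fitted effect of over 30% in size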; note: potency is the fitted concentration of half-maximal effect
How it was run: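 Using estrogen-depleted VM7Luc4E2 cells, the 15-concentration compound series was applied together with 10.0nM ICI-182,780 and incubated 22hr at 37C/5% CO2. Cell viability was then scored by CellTiter-Fluor.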

[3] = molecular target: Progesterone receptor (Homo sapiens) (UniProt P06401); experiment: qHTS assay to identify small molecule agonists of the progesterone receptor (PR) signaling pathway (AID 1346784; calls by dose curve; note: nearly all actives have a fitted effect of over 30% in size); details: PR-UAS-bla HEK293T, beta-lactamase FRET ratio, 16 h; series mostly up to 92.4 µM
How it was run: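 PR-UAS-bla HEK 293T cells (beta-lactamase reporter under UAS) in 2% charcoal-stripped FBS, dosed with 23 nL compound after 6 hr, incubated 16hr at 37C. LiveBLAzer B/G FRET substrate added, fluorescence read after 2 hours.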

[4] = molecular target: Progesterone receptor (Homo sapiens) (UniProt P06401); experiment: qHTS assay to identify small molecule antagonists of the progesterone receptor (PR) signaling pathway (AID 1346795; active = well fitted inhibition curve with a large enough effect in the signal ratio in the repeat runs, not every such curve was filed as active; the % refers to the signal ratio; note: potency is the fitted concentration of half-maximal effect); details: PR-UAS-bla HEK293T, beta-lactamase FRET ratio, 16 h; series mostly up to 92.4 µM
How it was run: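 PR-UAS-bla HEK293T cells with beta-lactamase reporter under UAS control, in 2% charcoal-stripped FBS, treated with compounds plus 1 nM promegestone (R5020, final) for 16 hr at 37C. Read-out: FRET beta-lactamase substrate fluorescence after 2 hr at room temperature.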

[5] = qHTS assay to identify small molecule agonists of the progesterone receptor (PR) signaling pathway - cell viability counter screen (AID 1346799; calls by dose curve; note: nearly all actives have a fitted effect of over 45% in size); details: PR-UAS-bla HEK293T viability, CellTiter-Glo luminescence, 16 h; series mostly up to 92.4 µM
How it was run: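 Counter screen in the PR-UAS-bla HEK293T wells (2% charcoal-stripped FBS, 16 h compound exposure at 37 C) after the bla read. CellTiter-Glo added, 30 min at room temperature, luminescence read as cell viability.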

[6] = qHTS assay to identify small molecule agonists of the TGF-beta/Smad signaling pathway - cell viability counter screen (AID 1346829); details: SBE-bla HEK293T viability, CellTiter-Glo luminescence, 5 h; series mostly up to 76.8 µM; note: top concentration of the series differs between compounds; nearly all actives have a fitted effect of over 45% in size
How it was run: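 Here the cytotoxicity of library compounds is measured in SBE-bla HEK 293T cells treated for 5 hr, using CellTiter-Glo added to wells already read for the beta-lactamase reporter.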

[7] = qHTS assay to identify small molecule agonists of the TGF-beta/Smad signaling pathway (AID 1346859; active = well fitted activation curve with a large enough effect in the signal ratio in the repeat runs, not every such curve was filed as active; the % refers to the signal ratio); details: SBE-bla HEK293T, TGF-beta/Smad beta-lactamase reporter, 5 h; series mostly up to 76.8 µM
How it was run: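 SBE-bla HEK293T cells plated overnight, then compound exposure for 5 h at 37 C. Beta-lactamase reporter read with LiveBLAzer B/G FRET substrate after 2 h at room temperature, fluorescence at 405 nm excitation, 460/530 nm emission.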

[8] = molecular target: Thyrotropin-releasing hormone receptor (Homo sapiens) (UniProt P34981); experiment: qHTS assay to identify small molecule antagonists of the thyrotropin-releasing hormone receptor (TRHR) signaling pathway (AID 1346877; active = well fitted inhibition curve with a large enough effect in the repeat runs, not every such curve was filed as active); details: TRHR-HEK293, TRH-induced calcium fluorescence, antagonist mode; series mostly up to 51.3 µM
How it was run: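 Calcium signal in dye-loaded TRHR/HEK293 cells; compounds added 5 min before TRH (1 nM final); fluorescence monitored 3 min at 1 s steps.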

[9] = qHTS assay to identify small molecule antagonists of the TGF-beta/Smad signaling pathway - cell viability counter screen (AID 1346824); details: SBE-bla HEK293T viability, CellTiter-Glo luminescence; series mostly up to 76.8 µM; note: nearly all actives have a fitted effect of over 50% in size
How it was run: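 SBE-bla HEK 293T cells were plated overnight at 37 C, then given compounds in DMSO plus TGF-beta1 (added as 0.25 ng/mL solution) for 5 hr. After the bla read, CellTiter-Glo was added to the same wells and luminescence read after 30 min at room temperature.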

[10] = qHTS assay to identify small molecule antagonists of the progesterone receptor (PR) signaling pathway - cell viability counter screen (AID 1346798); details: PR-UAS-bla HEK293T viability, CellTiter-Glo luminescence, 16 h; series mostly up to 92.4 µM; note: nearly all actives have a fitted effect of over 50% in size
How it was run: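 PR-UAS-bla HEK293T cells, 3,000/well in 2% charcoal-stripped FBS medium, dosed with compounds plus R5020 agonist and incubated 16 h at 37C. Viability then measured in the same wells by CellTiter-Glo luminescence after 30 min at RT.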

Measured: Potency

Sequence of Thyrotropin-releasing hormone receptor (Homo sapiens) (P34981 whole entry, looked up): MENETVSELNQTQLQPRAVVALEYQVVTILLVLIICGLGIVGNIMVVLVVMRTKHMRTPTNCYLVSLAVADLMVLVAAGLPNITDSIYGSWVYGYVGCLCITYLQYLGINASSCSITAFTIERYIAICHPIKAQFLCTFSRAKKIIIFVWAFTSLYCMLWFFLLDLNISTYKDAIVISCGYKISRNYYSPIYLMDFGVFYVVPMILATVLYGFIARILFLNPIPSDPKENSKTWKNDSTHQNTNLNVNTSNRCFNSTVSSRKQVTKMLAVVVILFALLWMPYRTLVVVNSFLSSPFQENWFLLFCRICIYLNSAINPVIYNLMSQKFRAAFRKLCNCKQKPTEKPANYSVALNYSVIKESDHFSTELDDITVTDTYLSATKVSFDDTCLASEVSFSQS
Sequence of Progesterone receptor (Homo sapiens) (P06401 whole entry, looked up): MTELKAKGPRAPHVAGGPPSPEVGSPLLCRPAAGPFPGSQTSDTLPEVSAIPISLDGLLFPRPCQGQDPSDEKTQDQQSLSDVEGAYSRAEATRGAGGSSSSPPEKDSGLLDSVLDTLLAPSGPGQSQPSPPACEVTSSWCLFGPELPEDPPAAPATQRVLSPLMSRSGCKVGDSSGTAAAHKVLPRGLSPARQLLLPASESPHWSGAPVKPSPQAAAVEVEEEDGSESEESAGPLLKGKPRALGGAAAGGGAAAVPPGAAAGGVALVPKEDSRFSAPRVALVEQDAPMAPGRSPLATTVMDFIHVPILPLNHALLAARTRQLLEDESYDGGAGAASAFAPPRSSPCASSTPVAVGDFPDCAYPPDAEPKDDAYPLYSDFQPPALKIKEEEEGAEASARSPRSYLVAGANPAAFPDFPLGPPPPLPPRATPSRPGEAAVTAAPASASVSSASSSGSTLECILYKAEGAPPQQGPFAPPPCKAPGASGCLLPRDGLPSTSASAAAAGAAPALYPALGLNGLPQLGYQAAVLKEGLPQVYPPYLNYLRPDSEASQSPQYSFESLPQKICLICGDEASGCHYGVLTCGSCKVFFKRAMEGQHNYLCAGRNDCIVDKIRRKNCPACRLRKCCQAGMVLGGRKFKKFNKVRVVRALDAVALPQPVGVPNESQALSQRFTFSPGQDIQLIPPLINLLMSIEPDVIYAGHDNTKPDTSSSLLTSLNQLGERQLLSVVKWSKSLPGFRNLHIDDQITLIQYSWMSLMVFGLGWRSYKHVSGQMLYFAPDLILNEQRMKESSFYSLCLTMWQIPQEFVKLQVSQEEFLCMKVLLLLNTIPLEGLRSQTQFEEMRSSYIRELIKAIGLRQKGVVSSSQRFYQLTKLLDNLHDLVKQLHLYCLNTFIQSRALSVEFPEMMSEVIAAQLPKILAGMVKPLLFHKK
Sequence of Thyrotropin receptor (Homo sapiens) (P16473 whole entry, looked up): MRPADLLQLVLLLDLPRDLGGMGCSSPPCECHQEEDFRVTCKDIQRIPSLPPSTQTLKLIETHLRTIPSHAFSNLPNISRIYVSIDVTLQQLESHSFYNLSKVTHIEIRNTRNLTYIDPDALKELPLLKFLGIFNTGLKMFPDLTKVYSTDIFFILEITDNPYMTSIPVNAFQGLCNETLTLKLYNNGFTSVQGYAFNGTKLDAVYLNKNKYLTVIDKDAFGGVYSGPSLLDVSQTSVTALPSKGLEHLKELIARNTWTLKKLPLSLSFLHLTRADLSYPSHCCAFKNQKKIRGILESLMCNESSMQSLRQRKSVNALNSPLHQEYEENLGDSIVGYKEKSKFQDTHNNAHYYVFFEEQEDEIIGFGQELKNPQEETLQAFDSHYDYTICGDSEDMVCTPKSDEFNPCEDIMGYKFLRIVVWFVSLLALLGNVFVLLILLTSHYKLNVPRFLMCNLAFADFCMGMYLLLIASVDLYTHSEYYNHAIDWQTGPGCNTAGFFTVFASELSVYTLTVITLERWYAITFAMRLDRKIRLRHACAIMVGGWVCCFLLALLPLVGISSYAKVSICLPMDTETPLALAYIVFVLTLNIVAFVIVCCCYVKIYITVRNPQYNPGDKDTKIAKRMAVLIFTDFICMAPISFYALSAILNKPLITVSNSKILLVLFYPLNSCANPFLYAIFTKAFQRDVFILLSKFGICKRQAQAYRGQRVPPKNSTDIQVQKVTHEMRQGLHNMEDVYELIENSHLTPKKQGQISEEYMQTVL

O=c1[nH]nc(-c2ccc([N+](=O)[O-])o2)o1
active: [2] 54.5 µM
not listed: [9] | [10]
inactive: all other assays above

CCCC(=O)OCCC(C)C
not listed: [9] | [10]
inactive: all other assays above

O=P(c1ccccc1)(c1ccccc1)c1ccccc1
not listed: [10]
inactive: all other assays above

CCC[Si](OC)(OC)OC
not listed: [5]
inactive: all other assays above

C=CC(=O)NC(C)(C)C
not listed: [5] | [10]
inactive: all other assays above

C=CC(O)CCCCC (stereo not drawn)
not listed: [5] | [10]
inactive: all other assays above

CCCCOC(=O)C(C)Oc1ccc(Oc2ccc(C(F)(F)F)cn2)cc1 (stereo not drawn)
not listed: [5] | [8] | [9]
inactive: all other assays above

CC(C)(Cc1c[nH]c2ccccc12)NCC(O)COc1ccccc1C#N (stereo not drawn)
not listed: [5] | [10]
inactive: all other assays above

Cc1ccc2c(Cl)cc(Cl)c(O)c2n1
not listed: [5] | [9]
inactive: all other assays above

Clc1ccccc1-c1nc(-c2ccncc2)no1
active: [4] 26.6 µM
not listed: [5] | [10]
inactive: all other assays above

CCCCCCC/C=C/C=O
not listed: [5] | [9]
inactive: all other assays above

Cc1cc(C)c(C)c(O)c1
not listed: [4] | [7]
inactive: all other assays above

COC(=O)/C=C/C(C)=C\C=C\C(C)=C\C=C\C=C(C)\C=C\C=C(C)\C=C\C(=O)O
not listed: [5] | [10]
inactive: all other assays above

O=C(Nc1ccccc1)c1cc([N+](=O)[O-])ccc1Cl
not listed: [4] | [7]
inactive: all other assays above
